Reference: the supplement of paper PMC13380429

Tested on: Vero E6 infected with SARS-CoV-2
Assay: inhibition of SARS-CoV-2 cytopathic effect; higher = more antiviral protection, active = above 15
Settings: 48 h

Measured: inhibition of SARS-CoV-2 cytopathic effect

C[N+]1(CCCCC[N+]2(C)CCCC2)CCCC1 [pentolinium]
inactive: 1 nM 2.83% | 8.33 nM 4.75% | 100 nM 5.22% | 833.33 nM 4.57% | 10000 nM 0.64%

C#CCN(C)[C@H](C)Cc1ccccc1 [selegiline]
inactive: 1 nM 0.68% | 8.33 nM -1.21% | 100 nM 1.02% | 833.33 nM 0.09% | 10000 nM -0.75%

CN(C)/N=N/c1[nH]cnc1C(N)=O [dacarbazine]
inactive: 1 nM 2.03% | 8.33 nM 1.02% | 100 nM 2.4% | 833.33 nM 2.07% | 10000 nM -3.02%

Cc1c(NC(=O)c2cc3c(s2)CCCC3)cccc1-c1cn(C)c(=O)c(Nc2ccc(C3C(=O)N(C)CCN3C)cc2)n1 (stereo in doubt)
inactive: 1 nM 2.73% | 8.33 nM -3.85% | 100 nM 3.38% | 833.33 nM 3.72% | 10000 nM 7.34%

CC(=O)[C@H]1CC[C@H]2[C@@H]3CC=C4C[C@@H](OC(=O)CCC(=O)O)CC[C@]4(C)[C@H]3CC[C@]12C [pregnenolone-succinate]
inactive: 1 nM 5.34% | 8.33 nM 3.1% | 100 nM 3.45% | 833.33 nM 5.79% | 10000 nM 5.05%

C[C@H](NC(=O)CNC(=O)c1cccc(Cl)c1)c1ccccc1
inactive: 1 nM -3.1% | 8.33 nM 0.31% | 100 nM -4.2% | 833.33 nM -1.91% | 10000 nM 0.27%

OC[C@H]1O[C@@H](O[C@@H]2[C@H](O)[C@@H](O)[C@H](O[C@H]3[C@H](O)[C@@H](O)C(O)O[C@@H]3CO)O[C@@H]2CO)[C@H](O)[C@@H](O)[C@H]1O (stereo not given in full) [4-galactosyllactose]
inactive: 1 nM -1.88% | 8.33 nM -2.42% | 100 nM 1.58% | 833.33 nM 0.18% | 10000 nM -0.03%

Cc1cccc(C)c1NC(=O)/N=C1\CCCN1C [xilobam]
inactive: 1 nM -1.73% | 8.33 nM -0.97% | 100 nM 1.82% | 833.33 nM -0.83% | 10000 nM 1.68%

Cc1cccc2c1CC[C@H](CN1CCC(c3c(Cl)cccc3Cl)CC1)C[C@@H]2O
inactive: 1 nM -2.92% | 8.33 nM 0.72% | 100 nM 4.25% | 833.33 nM 1.11% | 10000 nM -8.51%

COc1cccc(-c2ccc([C@@H](Oc3cc(-c4ccc(C[C@H](N)C(=O)O)cc4)nc(N)n3)C(F)(F)F)cc2)c1
inactive: 1 nM -4.34% | 8.33 nM -0.04% | 100 nM 1.61% | 833.33 nM 0.52% | 10000 nM -1.29%

O=C(Nc1c(Cl)cncc1Cl)c1ccc(OC(F)F)c(OCC2CC2)c1 [roflumilast]
inactive: 1 nM -0.45% | 8.33 nM 1.68% | 100 nM 0.72% | 833.33 nM -0.19% | 10000 nM 0.85%

CN(C)CCCOc1nn(Cc2ccccc2)c2ccccc12 [benzydamine]
inactive: 1 nM 1.21% | 8.33 nM 2.44% | 100 nM 2.33% | 833.33 nM 0.09% | 10000 nM -0.14%

O=C(O)Cc1ccc(CCNS(=O)(=O)c2ccc(Cl)cc2)cc1 [daltroban]
inactive: 1 nM -0.21% | 8.33 nM 3.04% | 100 nM -1.18% | 833.33 nM -0.76% | 10000 nM 1.78%

CN1CCN(CC(=O)N2c3ccccc3C(=O)Nc3cccnc32)CC1 [pirenzepine]
inactive: 1 nM -0.09% | 8.33 nM -0.92% | 100 nM -2.09% | 833.33 nM -0.6% | 10000 nM -1.86%
